# From publication PMC5540273 (PLoS ONE, 2017)
# What was measured:
# Conditions in all cases: concentration: 1 μM, replicates: in singlicate; n = 1
# [1] = system: BMX
# [2] = system: BRAF
# [3] = system: T1, BRK
# T1 construct: gene PTK6
# [4] = system: BRSK1
# [5] = system: BRSK2
# [6] = system: BTK
# [7] = system: BUB1
# [8] = system: CAMK1B
# [9] = system: CAMK1D
# [10] = system: CAMK1G
# 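Further: KINOMEscan kinase panel screen.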
Compound,%Inh [1],%Inh [2],%Inh [3],%Inh [4],%Inh [5],%Inh [6],%Inh [7],%Inh [8],%Inh [9],%Inh [10]
CN(C)S(=O)(=O)c1cc(-c2ccc3nccc(-c4cccc(S(N)(=O)=O)c4)c3c2)cnc1N [GSK1669921],21%,30%,11%,12%,0%,0%,0%,0%,25%,7%
COc1ccc(Nc2nccc(NCCNC(=O)c3cc4ccccc4s3)n2)cc1 [GSK1379896],17%,0%,1%,6%,0%,0%,9%,39%,6%,0%
CCc1ccc(-c2ccc3c(c2)-c2c(cnn2C)S(=O)(=O)N3C)cc1,0%,0%,1%,19%,0%,3%,15%,0%,0%,5%
O=C(O)C(F)(F)F.O=C(O)C(F)(F)F.O=c1[nH]ccc2nc(N[C@@H]3CCCNC3)nc(Nc3ccc(S(=O)(=O)N4CCOCC4)cc3)c12 [GSK2177277],58%,0%,9%,69%,69%,90.7%,90.5%,100%,99.1%,74%
O=C(Nc1n[nH]c2cc(-c3ccoc3)ccc12)C1CC1 [SB-738481],16%,0%,0%,11%,0%,0%,0%,0%,0%,0%
Cc1ccc(C)c(NC(=O)NC2CCN(c3ccnc(Nc4ccc(F)cc4)n3)C2)c1 (stereo not shown) [GSK1379720],0%,0%,21%,0%,0%,0%,49%,0%,6%,11%
COc1cccc(C(=O)Nc2cccc(Oc3ccc4nc(NC(=O)C5CC5)cn4n3)c2)c1,77%,96.5%,21%,4%,0%,9%,0%,0%,17%,21%
Nc1ncc(-c2ccc3nccc(-c4ccncc4)c3c2)cc1S(=O)(=O)N1CCOCC1 [GSK1627798],16%,15%,8%,0%,0%,0%,12%,0%,36%,16%
CCn1c(-c2nonc2N)nc2c(C#CC(C)(C)O)nc(OC[C@H](N)c3ccccc3)cc21 [GSK943949],2%,42%,0%,0%,50%,0%,13%,0%,10%,0%
C[C@@H]1CC[C@@H](C(=O)Nc2ccccc2)CN1c1cc(-c2ccc3c(N)n[nH]c3c2)nc(N)n1 [GSK2286062],24%,0%,3%,0%,0%,0%,16%,0%,23%,6%
COc1cccc(C2=C(Nc3ccc(Cl)c(C(=O)O)c3)C(=O)NC2=O)c1 [SB-390769],0%,13%,38%,0%,0%,25%,44%,28%,0%,0%
CCCCc1nn2ncccc2c1-c1ccnc(Nc2ccc(N3CCN(C)CC3)cc2)n1 [GW684941],53%,86%,69%,3%,0%,57%,93.3%,25%,0%,0%
NCCCC(NC(=O)c1cc(Br)c(-c2ccnc3[nH]ccc23)s1)c1ccccc1.O=C(O)C(F)(F)F.O=C(O)C(F)(F)F (stereo not shown) [GSK1287544],7%,0%,3%,28%,0%,0%,21%,10%,18%,0%
O=C(Nc1cccc(-c2nn3ncccc3c2-c2ccnc(Nc3ccccc3)n2)c1)c1c(F)cccc1F [GSK198271],89%,90.9%,94.5%,4%,0%,99.4%,32%,9%,25%,11%
Cc1ccc(C(=O)Nc2ccc(Nc3ccnc4cc(-c5nccs5)ccc34)cc2O)cc1.Cl [GW494702],18%,1%,38%,0%,0%,100%,35%,8%,0%,15%
CSc1cccc2c(-c3ccncn3)c(-c3ccc(F)cc3)nn12 [GW514786],14%,13%,9%,14%,0%,11%,89%,0%,7%,0%
